Each structure is given as a SMILES string. The panel holds about 83,000 compounds, 20% with a hit somewhere; the sample as a whole holds those more often.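 Each cell line was grown in a 96-well plate and treated with one concentration of compound for 48 hours. Values below 10 were considered active.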 Unmarked numbers belong to inactive results. The source made the active and inactive calls.

Among the data in PubChem BioAssay (NCI) are growth values, retold here.

Test systems include SK-MEL-2 melanoma; EKVX NSCLC; SN12C renal; UO-31 renal; TK-10 renal; ACHN renal; CAKI-1 renal; CCRF-CEM leukemia; MOLT-4 leukemia; SR leukemia; RPMI-8226 leukemia; OVCAR-8 ovarian; OVCAR-5 ovarian; OVCAR-4 ovarian; SK-OV-3 ovarian; IGROV1 ovarian; OVCAR-3 ovarian; HS 578T breast; NCI/ADR-RES ovarian; A498 renal.
Common to all, as to assay: NCI-60 one-dose screen, 48 h (100 = growth as untreated, 0 = no growth, -100 = all killed)
Holding throughout (conditions): 10 µM unless noted

As for `CCN(CC)c1ccc(/C=N\NC(=O)/C=C/C=C/c2ccc3c(c2)OCO3)c(O)c1`, the growth in the test on SK-MEL-2 melanoma is 65.7%; in the test on EKVX NSCLC, 52.2%; in the test on SN12C renal, 54.1%; with UO-31 renal, 25%; in the test with TK-10 renal, 37.8%; with ACHN renal, 25.6%. For the same compound, the growth in the test with CAKI-1 renal was 29.3%; with CCRF-CEM leukemia, 21.7%; with MOLT-4 leukemia it was 18.3%; in the test with SR leukemia, 17.6%; in the test with RPMI-8226 leukemia it was 53.6%; in the test with OVCAR-8 ovarian, 32.9%. Besides, the growth in the test on OVCAR-5 ovarian was 60.9%; with OVCAR-4 ovarian, 15.3%; in the test on SK-OV-3 ovarian, 39.5%; in the test with IGROV1 ovarian, 38.2%; in the test with OVCAR-3 ovarian, 4.95% (active); in the test with HS 578T breast it was 68.1%. Further, in the test on NCI/ADR-RES ovarian, the growth was 17.6%.

Turning to `CC1=C[C@H]2c3c(c(O)c(O)c4oc5ccccc5c(=O)c34)[C@H](c3cc(O)c(O)c4oc5ccccc5c(=O)c34)[C@H]2C(C)(C)C1`, the growth was 0.0517% (active) in the test with SK-MEL-2 melanoma; 18.7% with EKVX NSCLC; 7.6% (active) in the test with SN12C renal; -74% (active) in the test on UO-31 renal; 23.1% with TK-10 renal; 6.36% (active) in the test on ACHN renal. The growth in the test with CAKI-1 renal is -24.7% (active); in the test with CCRF-CEM leukemia it was 5.39% (active); with MOLT-4 leukemia, 2.9% (active); in the test with SR leukemia, 0.353% (active); with RPMI-8226 leukemia it was 15.2%; in the test with OVCAR-8 ovarian, 1.23% (active). The growth is 25.8% in the test with OVCAR-5 ovarian; 1.7% (active) in the test with OVCAR-4 ovarian; -14.1% (active) with SK-OV-3 ovarian; -4.25% (active) in the test with IGROV1 ovarian; 10.4% with OVCAR-3 ovarian; -4.62% (active) in the test on HS 578T breast. Besides, the growth in the test on NCI/ADR-RES ovarian was 23.9%.

Consider `CCCSc1ccc2nc(NC(=O)OC)[nH]c2c1`, for which the growth in the test on SK-MEL-2 melanoma is 7.33% (active); in the test with EKVX NSCLC, 58.2%; in the test with SN12C renal it was 41.5%; in the test on UO-31 renal, 45.5%; with TK-10 renal, 39.7%; with ACHN renal, 48.6%. Further, the growth in the test with CAKI-1 renal is 55%; with A498 renal, -5.4% (active); with CCRF-CEM leukemia, 10.6%; with RPMI-8226 leukemia, 14.4%; with OVCAR-8 ovarian it was 17.1%; in the test with OVCAR-5 ovarian, 34.2%. The growth in the test with OVCAR-4 ovarian was 48.9%; in the test with SK-OV-3 ovarian it was 6.85% (active); in the test with IGROV1 ovarian it was 45.3%; with OVCAR-3 ovarian, -32.1% (active); in the test with HS 578T breast, 21.2%; with NCI/ADR-RES ovarian, -8.18% (active).

Consider `CCOC(=O)c1c(C)oc2ncnc(N3CCN(C(=S)Nc4ccccc4)CC3)c12`, for which the growth in the test with SK-MEL-2 melanoma is 95.3%; in the test with EKVX NSCLC, 91.2%; in the test on SN12C renal it was 92.7%; in the test with UO-31 renal it was 75.1%; with TK-10 renal it was 100%; in the test with ACHN renal it was 92%. The growth in the test on CAKI-1 renal was 79.6%; with CCRF-CEM leukemia it was 92.3%; in the test on MOLT-4 leukemia, 91.3%; in the test on SR leukemia, 94.5%; in the test with RPMI-8226 leukemia, 83.3%; in the test on OVCAR-8 ovarian, 94%. Also, the growth was 90% in the test with OVCAR-5 ovarian; 85.1% in the test on OVCAR-4 ovarian; 96.9% in the test with SK-OV-3 ovarian; 95.4% in the test on IGROV1 ovarian; 103% in the test on OVCAR-3 ovarian; 87% in the test on HS 578T breast. For the same compound, the growth in the test on NCI/ADR-RES ovarian is 90.3%.

With `COc1ccc(/C=C/c2nc(-c3n[nH]c(=O)n3-c3ccccc3)c3ccccc3n2)cc1`, the growth in the test on SK-MEL-2 melanoma was 99.2%; in the test with EKVX NSCLC it was 94.6%; in the test on SN12C renal, 91.5%; in the test with UO-31 renal, 79.8%; with TK-10 renal it was 108%; in the test on ACHN renal, 102%. For the same compound, the growth in the test with CAKI-1 renal is 84%; in the test on CCRF-CEM leukemia, 90%; with MOLT-4 leukemia it was 95%; in the test with SR leukemia, 92.6%; with RPMI-8226 leukemia it was 89.6%; in the test with OVCAR-8 ovarian, 98.9%. In addition, the growth in the test with OVCAR-5 ovarian was 96.1%; in the test on OVCAR-4 ovarian it was 91.4%; with SK-OV-3 ovarian, 94.8%; with IGROV1 ovarian it was 99.1%; in the test with OVCAR-3 ovarian it was 101%; in the test on HS 578T breast, 100%. In the test on NCI/ADR-RES ovarian, the growth was 100%.

As for `Cn1c(=O)c2c(nc3n(-c4ccc(Cl)cc4Cl)c(Sc4nc(-c5ccccc5)c(C#N)c(=O)[nH]4)cn23)n(C)c1=O`, the growth in the test with SK-MEL-2 melanoma is 99%; in the test on EKVX NSCLC it was 59.5%; with SN12C renal it was 33%; in the test on UO-31 renal it was -1.67% (active); with TK-10 renal it was 5.58% (active); in the test on ACHN renal, 14.2%. In addition, the growth is 59.4% in the test on CAKI-1 renal; 33.5% with A498 renal; 47.7% in the test with CCRF-CEM leukemia; 75.8% in the test on MOLT-4 leukemia; 59.3% in the test with RPMI-8226 leukemia; 34.2% with OVCAR-8 ovarian. In addition, the growth in the test with OVCAR-4 ovarian is -33.1% (active); in the test with SK-OV-3 ovarian it was 39.7%; in the test on IGROV1 ovarian it was 55.6%; with OVCAR-3 ovarian it was -15.5% (active); in the test with HS 578T breast, 11.5%; in the test on NCI/ADR-RES ovarian, 43.9%.

Consider `COc1ccc(/C=C\c2cc(OC)c(OC)c(OC)c2)cc1OC(=O)c1cccc(Cn2cc(CCOC(=O)[C@H](N)Cc3cn(C)c4ccccc34)nn2)c1`, for which the growth with SK-MEL-2 melanoma is 51.1%; with EKVX NSCLC, 47.2%; in the test on SN12C renal, 38.5%; in the test with UO-31 renal, 42.5%; with TK-10 renal, 79.6%; in the test on ACHN renal, 26.6%. For the same compound, the growth is 34.4% with CAKI-1 renal; 10.2% with CCRF-CEM leukemia; 6.32% (active) in the test with MOLT-4 leukemia; -0.0904% (active) in the test with SR leukemia; 25.9% with RPMI-8226 leukemia; 23% in the test with OVCAR-8 ovarian. Besides, the growth with OVCAR-5 ovarian is 41%; in the test on OVCAR-4 ovarian it was 20.9%; in the test on SK-OV-3 ovarian it was 34.7%; in the test with IGROV1 ovarian, 16.2%; in the test on OVCAR-3 ovarian it was 1.65% (active); in the test with HS 578T breast it was 26.9%. Further, the growth in the test on NCI/ADR-RES ovarian was 6.28% (active).

On to `COc1ccc(/C=N/C2=C(C#N)C(c3ccc(N(C)C)cc3)c3ccc4ccccc4c3O2)cc1` (stereo not given), for which the growth in the test with SK-MEL-2 melanoma is 62.6%; in the test on EKVX NSCLC it was 61.3%; in the test on SN12C renal, 72.3%; in the test on UO-31 renal, 46.5%; in the test on TK-10 renal, 132%; in the test on ACHN renal it was 66%. The growth in the test with CAKI-1 renal was 19.6%; in the test on CCRF-CEM leukemia it was 63.1%; in the test with MOLT-4 leukemia, 54.4%; with SR leukemia it was 19.4%; with RPMI-8226 leukemia, 63%; in the test on OVCAR-8 ovarian, 85.8%. Also, the growth was 88% in the test on OVCAR-5 ovarian; 86.8% in the test on OVCAR-4 ovarian; 73.7% with SK-OV-3 ovarian; 39.5% with IGROV1 ovarian; 38.2% with OVCAR-3 ovarian; 58.6% in the test with HS 578T breast. Further, the growth with NCI/ADR-RES ovarian was 46.7%.
